Source: PubChem BioAssay AID1159580 (chemical genetic matrix, 2015)
Several values for one entry are separate records, joined by “and”; a condition that tells them apart may be missing. Equal values may be shown once. The campaign covered roughly 5,500 compounds. About 2,000 (36%) were called active. Roughly 18% stayed inconclusive and do not appear here. No stated cut-off is given here; in the data, active means normalized growth mostly below about 0.91 (no sharp cut-off); inconclusive means no clear call, values can overlap the other calls; inactive means mostly above about 0.92. This is one part of the list.

Assay: chemical genetic growth profiling, strain panel (AID 1159580);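 further: tested at 20 µM; growth read once vehicle control cultures reached saturation at 30 °C; 1 = growth at the plate median or of vehicle wells; lower values mean less growth of the strain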
Conditions: S. cerevisiae deletion strains, growth OD

Measured: normalized growth

CO[C@@]1(NC(=O)Cc2cccs2)C(=O)N2C(C(=O)O)=C(COC(N)=O)CS[C@@H]21
inactive: locus YAL013W, strain DEP1, hits give low values 1 | locus YAL021C, strain ccr4, hits give low values 0.939 | locus YAL026C, strain drs2, hits give low values 0.969 | locus YAL030W, strain snc1, hits give low values 0.982 | locus YBL061C, strain skt5, hits give low values 0.97 | locus YBR009C, strain hhf1, hits give low values 1.02 | locus YBR021W, strain FUR4, hits give low values 1.01 | locus YBR023C, strain chs3, hits give low values 0.971 | locus YBR171W, strain sec66, hits give low values 0.968 | locus YBR229C, strain ROT2, hits give low values 1.01 | locus YBR231C, strain swc5, hits give low values 1.03 | locus YBR279W, strain paf1, hits give low values 0.972 | locus YCL011C, strain gbp2, hits give low values 0.976 | locus YCL016C, strain dcc1, hits give low values 0.955 | locus YCL029C, strain bik1, hits give low values 0.995 | locus YCL069W, strain vba3, hits give low values 0.989 | locus YCR088W, strain abp1, hits give low values 0.975 | locus YDL005C, strain med2, hits give low values 0.981 | locus YDL035C, strain GPR1, hits give low values 1.01 | locus YDL040C, strain nat1, hits give low values 0.981 | locus YDL074C, strain BRE1, hits give low values 1.02 | locus YDL101C, strain DUN1, hits give low values 1.01 | locus YDL134C, strain PPH21, hits give low values 1 | locus YDL185W, strain tfp1, hits give low values 0.994 | locus YDL192W, strain arf1, hits give low values 1 | locus YDR001C, strain nth1, hits give low values 0.971 | locus YDR069C, strain doa4, hits give low values 0.963 | locus YDR101C, strain arx1, hits give low values 0.984 | locus YDR137W, strain rgp1, hits give low values 0.94 | locus YDR150W, strain NUM1, hits give low values 1.01 | locus YDR159W, strain sac3, hits give low values 0.943 | locus YDR162C, strain NBP2, hits give low values 1 | locus YDR195W, strain ref2 0.98 | locus YDR297W, strain sur2, hits give low values 0.998 | locus YDR318W, strain mcm21, hits give low values 0.992 | locus YDR334W, strain swr1, hits give low values 0.97 | locus YDR335W, strain msn5, hits give low values 0.955 | locus YDR388W, hits give low values 0.99 | locus YDR392W, strain spt3, hits give low values 0.838 | locus YDR502C, strain sam2, hits give low values 0.991 | locus YEL003W, strain gim4, hits give low values 0.983 | locus YEL037C, strain rad23, hits give low values 0.97 | locus YEL061C, strain CIN8 (second series), hits give low values 0.976 | locus YEL061C, strain CIN8, hits give low values 1.01 | locus YER015W, strain faa2, hits give low values 0.99 | locus YER016W, strain bim1, hits give low values 0.949 | locus YER110C, hits give low values 0.997 | locus YER111C, strain swi4, hits give low values 0.96 | locus YER155C, strain BEM2 (second series), hits give low values 0.977 | locus YER155C, strain BEM2, hits give low values 1 | locus YER167W, strain BCK2, hits give low values 1 | locus YFR010W, strain ubp6, hits give low values 1.01 | locus YGL078C, strain dbp3, hits give low values 0.986 | locus YGL086W, strain mad1, hits give low values 0.987 | locus YGL167C, strain pmr1, hits give low values 0.978 | locus YGL173C, strain kem1, hits give low values 0.987 | locus YGL227W, strain vid30, hits give low values 0.98 | locus YGL240W, strain doc1, hits give low values 1 | locus YGL248W, strain PDE1, hits give low values 1.01 | locus YGL253W, strain hxk2, hits give low values 0.978 | locus YGR078C, strain PAC10, hits give low values 1.01 | locus YGR135W, strain pre9, hits give low values 0.989 | locus YGR252W, strain gcn5, hits give low values 0.982 | locus YHR013C, strain ard1, hits give low values 0.935 | locus YHR027C, strain rpn1, hits give low values 1.01 | locus YHR030C, strain SLT2, hits give low values 1.01 and 1.08 | locus YHR079C, strain IRE1 (second series), hits give low values 0.995 | locus YHR079C, strain IRE1, hits give low values 1.08 | locus YHR094C, strain hxt1, hits give low values 0.984 | locus YHR129C, strain ARP1, hits give low values 1 | locus YHR142W, strain chs7, hits give low values 0.936 | locus YHR200W, strain rpn10, hits give low values 0.994 | locus YIL066C, strain RNR3, hits give low values 1.01 | locus YIL073C, strain SPO22, hits give low values 1.01 | locus YIL125W, strain kgd1, hits give low values 0.995 | locus YIR030C, strain dcg1, hits give low values 0.996 | locus YJL092W, strain hpr5, hits give low values 0.989 | locus YJL095W, strain BCK1 (second series), hits give low values 0.967 | locus YJL095W, strain BCK1, hits give low values 1.01 and 1.06 | locus YJL115W, strain asf1, hits give low values 0.969 | locus YJL129C, strain trk1, hits give low values 0.914 | locus YJL134W, strain LCB3, hits give low values 1.01 | locus YJL154C, strain vps35, hits give low values 0.973 | locus YJL164C, strain tpk1, hits give low values 0.98 | locus YJL166W, strain qcr8, hits give low values 0.987 | locus YJL168C, strain set2, hits give low values 0.992 | locus YJL187C, strain SWE1 (second series), hits give low values 1.01 | locus YJR043C, strain POL32, hits give low values 0.986
